Screening results (PubChem BioAssay)
PLC-beta3 inh: PLC-beta3 (human) inhibition, primary screen; Purified PLC-beta3, fluorogenic substrate, fluorescence; inhibition, % at 12.2 µM; 0.18% of 370,000 active; in the data active means inhibition above about 11%;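 further: 0% = median of compound wells on plate and 100% = full blocker control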
HGIII-sPLA2 inh: Inhibits HGIII-sPLA2 liposome hydrolysis, primary screen. QFRET BODIPY PC-A2 liposome hydrolysis, fluorescence. inhibition, % at 12.2 µM. Q9NZ20. AID 743126. 0.56% of 370,000 active;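 active means inhibition above mean plus 3 SD of compounds lying within the high and low control bounds, cut at about 19% in these data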;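 further: 0% = median of test compound wells and 100% = no enzyme DMSO wells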
ADAM10 inh: inhibitors of human ADAM10; inhibition, % at 7 µM; 0.62% of 370,000 active; AID 720582; recombinant ADAM10, EDANS/DABCYL FRET peptide cleavage, 3 h;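 active means inhibition above a per-campaign cutoff equal to the mean of compounds falling between control-based bounds plus 3 SD, cut at about 20% in these data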;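 further: 0% = DMSO wells while the 100% control is not disclosed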
proKLK7 act: proKLK7 (human) activation, primary screen; purified proKLK7, EDANS-DABCYL substrate fluorescence; 100% is mature enzyme control, 0% vehicle; activation, % at 7 µM; 0.9% of 370,000 active; AID 652039;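 active means activation above the mean of all tested compounds plus 3 SD, computed per campaign excluding outliers beyond control limits, cut at about 13% in these data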
Target sequence (P49862 whole entry, looked up): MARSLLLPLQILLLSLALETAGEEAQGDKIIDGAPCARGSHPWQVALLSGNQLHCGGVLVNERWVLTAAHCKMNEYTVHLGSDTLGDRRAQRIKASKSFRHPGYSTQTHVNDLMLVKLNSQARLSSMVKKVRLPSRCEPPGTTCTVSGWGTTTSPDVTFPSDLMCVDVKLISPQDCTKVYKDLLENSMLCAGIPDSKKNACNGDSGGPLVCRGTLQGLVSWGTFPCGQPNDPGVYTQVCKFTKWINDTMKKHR
PLCg1 inh: blocks human PLC-gamma1 enzyme activity. P19174. purified PLC-gamma1, fluorogenic substrate, fluorescence. inhibition, % at 12.2 µM. 0.84% of 370,000 active
ADAM17 inh: ADAM17 inhibition, QFRET primary screen; P78536; recombinant ADAM17, EDANS/DABCYL FRET peptide cleavage; inhibition, % at 6.95 µM; 0.83% of 370,000 active;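 active means inhibition above the mean of compounds lying between control limits plus 3 SD, set per campaign, cut at about 8.5% in these data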;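 further: 0% = DMSO-only wells as the low control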
ADAM10 confirm: confirmation of inhibitors of human ADAM10; inhibition, % at 6.95 µM; AID 743208; 1% of 2,100 active; ADAM10 QFRET peptide cleavage, EDANS fluorescence; shares compounds with ADAM10 inh;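 active means inhibition above about 20% chosen separately for each screening run, limit read from the data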;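 further: 0% = DMSO wells and 100% = marimastat wells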
ADAM17 counter: ADAM17 inhibition, counter-screen for ADAM10 exosite hits | shares compounds with ADAM10 inh | ADAM17 QFRET peptide cleavage, EDANS fluorescence | inhibition, % at 6.95 µM | 0.5% of 2,100 active | AID 743214;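 active means mean triplicate inhibition above the solvent-only control wells' mean plus 3 SD, cut at about 12% in these data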;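 further: 0% = DMSO wells and 100% = marimastat wells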
ADAM10 ctr: ADAM10 inhibition, counter-screen for ADAM17 exosite hits; 47% of 2,900 active; AID 743256; shares compounds with ADAM17 inh; inhibition, % at 6.95 µM; recombinant ADAM10, EDANS/DABCYL FRET peptide cleavage, 3 h;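 active means mean inhibition over the triplicate runs exceeds the activity threshold set in the earlier primary screen, cut at about 20% in these data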;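 further: 0% = DMSO wells and 100% = marimastat wells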
ADAM17 confirm: human ADAM17 inhibition, confirmation. shares compounds with ADAM17 inh. recombinant ADAM17, EDANS/DABCYL QFRET peptide cleavage. inhibition, % at 6.95 µM. 65% of 2,900 active;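 active means mean inhibition across replicates above the hit cutoff set in the primary screen, cut at about 8.5% in these data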;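 further: 0% = DMSO wells and 100% = marimastat wells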
PLCgamma1 ctr: counter-screen for PLC-beta3 inhibitors: inhibitors of human PLC-gamma1; inhibition, % at 12.3 µM; purified PLC-gamma1, fluorogenic substrate, fluorescence; shares compounds with PLCg1 inh; 3.1% of 3,300 active
PLCbeta3 conf: human PLC-beta3 inhibition, confirmation | shares compounds with PLCg1 inh | purified PLC-beta3, fluorogenic substrate fluorescence | inhibition, % at 12.3 µM | 1% of 3,300 active | AID 743261; in the data active means inhibition above about 11%
Active calls of the source: *; · = no result given. Hits are enriched below; roughly 3.4% of the tested compounds scored in any of these assays. Unless noted, no stated cut-off is given here; in the data, active means inhibition above about 9.5%; inactive means the rest.

SMILES	PLC-beta3 inh	HGIII-sPLA2 inh	ADAM10 inh	proKLK7 act	PLCg1 inh	ADAM17 inh	ADAM10 confirm	ADAM17 counter	ADAM10 ctr	ADAM17 confirm	PLCgamma1 ctr	PLCbeta3 conf
Cc1ccc(C2CC(c3ccc(Cl)cc3)=NNC2=O)cc1 (configuration not stated)	2	1	6	-1	1	-1	·	·	·	·	·	·
C=CC[C@H](CC(=O)N(CCO)Cc1ccccc1)C(=O)N[C@@H](COC(=O)[C@@H](CC=C)CC(=O)OC(C)(C)C)Cc1c[nH]c2ccccc12	12*	-64	37*	1	6	21*	3	1	29*	15*	-10	-3
CCCCN(C(=O)C1CC(=O)N(c2ccc3c(c2)OCCO3)C1)c1c(N)n(CCC)c(=O)[nH]c1=O (configuration not stated)	-8	8	-10	0	-2	-6	·	·	·	·	·	·
c1ccc(CN2CCN(c3ncnc4sccc34)CC2)cc1	-1	0	3	·	5	2	·	·	·	·	·	·
COc1ccc(-c2noc3c2-c2nc(-c4ccccc4C)sc2CC3)cc1	0	0	3	0	0	-2	·	·	·	·	·	·
COc1ccc(NC(=O)Nc2ccc3c(c2)C(=O)N([C@H](C)CO)C[C@H](C)[C@@H](CN(C)S(=O)(=O)c2cccs2)O3)cc1	4	-20	21*	0	11*	16*	3	0	14	10*	-4	-2
Oc1ccc(C[C@H]2CN([C@@H](Cc3cccc(O)c3)CN3CCC[C@@H]3CN3C(=S)NC[C@@H]3Cc3ccccc3)C(=S)N2CC2CCCCC2)cc1	4	-4	31*	-1	10*	14*	9	3	49*	23*	7	5
COC(=O)[C@]12C[C@H](CC(=O)NCCc3ccccc3OC)C(=O)N(CCc3ccc(OC)c(OC)c3)C1=C[C@H](COCc1ccccc1)O[C@@H]2C	6	-4	21*	1	13*	8	2	1	·	·	-4	-1
COc1ccccc1C(=O)Nc1ccc(C)cc1C(=O)c1ccccc1	4	4	21*	0	9.7*	7	1	1	·	·	0	-1
C=CCC[C@H](Cc1ccc(F)cc1)C(=O)OC[C@@H](C)NC(=O)[C@H](CC=C)CC(=O)N(CCO)Cc1ccccc1	4	-16	9	0	1	2	·	·	·	·	·	·
C=CCC[C@@H](Cc1ccc(F)cc1)C(=O)OC[C@@H](NC(=O)[C@@H](CC=C)CC(=O)N(CCO)Cc1ccccc1)c1ccccc1	7	-37	47*	0	14*	26*	7	3	44*	22*	-7	-5
COc1ccc(Cn2nnnc2C(C(C)C)N(Cc2ccco2)Cc2cccs2)cc1 (configuration not stated)	14*	-2	20*	0	14*	13*	2	1	20*	13*	-2	-1
CCN(CC(=O)Nc1cccc(OC)c1)CC(=O)Nc1ccccc1C	-4	-8	2	1	2	1	·	·	·	·	·	·
COc1ccc(NC(=O)CN(c2ccc(OC)c(Cl)c2)S(=O)(=O)c2ccccc2)c(OC)c1	-4	-11	34*	0	11*	14*	7	2	30*	17*	-3	1
O=C(/C=C/c1cccc([N+](=O)[O-])c1)Nn1c(-c2ccccc2F)nc2ccccc2c1=O	10	-9	24*	1	12*	7	-2	0	·	·	-2	0
CCOc1ccc(N2CC(C(=O)Nc3cccc(S(=O)(=O)N4CCCCC4)c3)CC2=O)cc1 (configuration not stated)	7	-1	22*	0	11*	5	1	0	·	·	-8	-5
CN(CC#Cc1ccccc1)C(N)=NC(=O)/C=C/c1cccc(C(F)(F)F)c1	-6	-2	-2	0	-3	-3	·	·	·	·	·	·
CC(C)C[C@@H]1COc2cc(Br)ccc2S(=O)(=O)N1Cc1cn(CCC2OCCO2)nn1	0	3	3	0	0	-1	·	·	·	·	·	·
O=S(=O)(Nc1ccc(C(O)(C(F)(F)F)C(F)(F)F)cc1)c1cccc2cccnc12	-2	-53	27*	0	10*	10*	-2	0	20*	14*	-2	-4
CC1=CC(=O)C(C(C)C)=C/C1=N\OS(=O)(=O)c1ccccc1	1	2	-2	·	1	0	·	·	·	·	·	·
CNC(=S)N/N=C(\C)c1ccc2c(c1)OCO2	-6	7	-2	0	0	-1	·	·	·	·	·	·
CCOC(=O)[C@@H]1CSCCS(=O)(=O)N1Cc1ccccc1	2	-1	-2	0	-2	-2	·	·	·	·	·	·
O=C(NCc1cccs1)c1ccc([N+](=O)[O-])cc1	12*	11	24*	0	10.0*	6	-1	0	·	·	-9	-6
CC(C)(C)c1ccc(C(=O)Nc2cc(Cl)c(F)cc2C(=O)O)cc1	-7	-7	-1	·	-1	0	·	·	·	·	·	·
COC(=O)C1=C(C)N(Cc2cccc(C(F)(F)F)c2)C(=NCc2ccc(C(F)(F)F)cc2)NC1c1cccc(F)c1 (configuration not stated)	14*	-8	21*	0	8	9.4*	10	5	22*	12*	-6	-4
O=C(Nc1cccc(Cl)c1)OCCN1CCCC12CCC(c1ccccc1)CC2 (configuration not stated)	-3	-16	2	·	-3	1	·	·	·	·	·	·
